Among the data in ChEMBL document CHEMBL3433997, “St. Jude Leishmania screening dataset” (2016) are inhibition values, retold here.

SMILES strings stand for the structures.

For this assay, the target named is Hexose transporter 1 (Plasmodium falciparum) (UniProt O97467). The assay can be described thus: ST_JUDE_LEISH: Cytotoxicity at 2uM final concentration against transgenic Leishmania Mexicana promastigotes LmPfHT that are glucose transport deficient and complemented with the Plasmodium falciparum hexose transporter. Activity is measured by DNA content using SYBR green in vitro. Format: functional.
Turning to `FC(F)(F)c1cccc(CNC2CCN(CC3CCCCC3)CC2)c1`, the inhibition is 4.53%.

On to `Cn1cncc1CNCc1ccc(-c2cccc(-c3nc4ccccc4[nH]3)c2)cc1`, for which the inhibition was -1.22%.

Consider `CCNc1cc(C(=O)N[C@@H](Cc2cc(F)cc(F)c2)[C@H](O)CNCc2cccc(C(F)(F)F)c2)cc(N2CCCCS2(=O)=O)c1`, for which the inhibition is -0.7%.

Take `c1ccc(Oc2ccc(Nc3ccnc(Nc4ccc5cn[nH]c5c4)n3)cc2)cc1`: the inhibition was 3.81%.

In the case of `Cc1c(C(=O)N2CCCC(C(F)(F)F)C2)sc2cccc(F)c12` (stereo unspecified), the inhibition is 6.02%.

In the case of `O=C(Nc1cccc(-c2ccc(-c3nc4ccccc4[nH]3)cc2)c1)c1csnn1`, the inhibition worked out at 1.58%.

With `CCCN(CC1CC1)c1nc(C)nc2c(-c3ccccc3)cc(C)cc12`, the inhibition was determined as 16.2%.

For the compound `O=C(Nc1ccc(Cn2ncc(N3CCCNCC3)c(Cl)c2=O)cc1)Nc1cccc(SC(F)(F)F)c1`, the inhibition was determined as 1.25%.

Turning to `Cc1ccc(-c2cnc3[nH]cc(-c4ccc(C(=O)O)c(C)c4)c3c2)cc1C`, the inhibition was 1.14%.

For `O=C(Nc1ccc(C(=O)Nc2cccc(C3=NCCN3)c2)cc1)Nc1ccc(C2=NCCN2)cc1`, the inhibition stood at 0.34%.

Take `O=C(Nc1cccc([N+](=O)[O-])c1)N(Cc1ccc(Cl)c(Cl)c1)C1CCNCC1`: the inhibition worked out at 3.21%.

For the compound `CNCCNCc1cccc(-c2ccc(-c3nc4ccccc4[nH]3)s2)c1`, the inhibition was 1.53%.

As for `Cc1c(Cc2ccccc2Br)cnc2nc(N)nc(N)c12`, the inhibition came out at 30.2%.

On to `N#Cc1ccc(C(=O)Nc2cccc(-c3ccc(CN4CCCC4)cc3)c2)cc1`, for which the inhibition is 9.72%.

Turning to `N=C(N)NC(=O)Nc1cc(Cl)c(F)c(Cl)c1`, the inhibition amounted to 4.24%.

As to `O=C(Nc1ccc2c(ccn2C2CCCN(Cc3cc(F)cc(F)c3F)CC2)c1)c1ccco1` (stereo unspecified), the inhibition was -3.49%.
